# Reference: the supplement of paper PMC10105736
# Unmarked numbers belong to inactive results.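 Rule for the calls: active = MAPPIT score above the 99th percentile of random reference set scores in the same batch; inactive = at or below it.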
# How the values were obtained:
# Assay in all cases: MAPPIT interaction score (arbitrary units); higher = stronger binary interaction signal, active = hit call of the paper
# [1] = target: GluRIIC; details: MAPPIT configuration: N-N; pair source set: Lit-BS-16
# [2] = target: Gs1; details: pair source set: RRS
# [3] = target: GstD8; details: MAPPIT configuration: N-N; pair source set: screen_1
# [4] = target: Gnpnat; details: MAPPIT configuration: N-N; pair source set: screen_1
# [5] = target: Jhbp2; details: pair source set: RRS
# 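Note: HEK293T cells with Epo stimulation, STAT-responsive firefly luciferase reporter, fold induction versus unstimulated cells divided by the larger fold induction of two negative controls lacking either bait or prey.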
binder,measurement,setting,value
cora (protein) MPAEIKPSAPAEPETPTKSKPKSSSSSHGKPALARVTLLDGSLLDVSIDRKAIGRDVINSICAGLNLIEKDYFGLTYETPTDPRTWLDLEKPVSKFFRTDTWPLTFAVKFYPPEPSQLKEDITRYHLCLQVRNDILEGRLPCTFVTHALLGSYLVQSEMGDYDAEEMPTRAYLKDFKIAPNQTAELEDKVMDLHKTHKGQSPAEAELHYLENAKKLAMYGVDLHPAKDSEGVDIMLGVCASGLLVYRDKLRINRFAWPKILKISYKRHHFYIKIRPGEFEQYESTIGFKLANHRAAKKLWKSCVEHHTFFRLMTPEPVSKSKMFPVFGSTYRYKGRTQAESTNTPVDRTPPKFNRTLSGARLTSRSMDALALAEKEKVARKSSTLDHRGDRNADGDAHSRSPIKNKKEKDADKEAKLREKKQKEKEEKERKEREKRELEEKKKAEKAAKAALAAGAAAGAAVNGNDELNDSNKSDKSSGRRGVGIFSSGRKSKSGSPSKDGKDKSGKDKDKEVGRLGLVVTSGLGDNQQDQNLDEAARNAAKNRGSTTPGVTRQYEYAVDNDGNTSPTRKSYTPGGFRYDQDPNSRKSGADGQEQLSPTSQQKKIGLAFNYAPGNENALKETAEKLKAGQLSPRTQDKLNRGQLSPKSRAKLLQDPLLSPTTRAKLQGSAVDAAAVPLSDSQKRSYSPTKGPQGYSSGAPGSYKPISDPTADFLESQRYNKEPGYVGPSKADVAAGLAGAAGSKKPGSPTKTGKGAPGAAAAAAAGAAGAAAAAAKPKKRRVKIMVITSKFDPSTKRIDAENGSIEHSTGILDPATGLIDTKYGVIDPKKGTLEALNTKTGKKEVFQGDVDGKTGNLHLVSGVADPKTGRLDDTLGQIVCITPQDNPVVELTVITSRIDPATGKIDTVNGDVERSLGVLNLDTGLLDTKYGEINTRTGELKAIDPKSGKIVVSKNVKVDPGTGQITILGIVDPKTNKIDPNQGRLIEVGQQIDPIVEVTSLAGKFDSKRNIIDPKTAQVETSGGQFDPKAGKIDTKYGQIDLVKHTITFNDPKSGKTVTRDIKIEPTTGQIVLKNQVNPKNNKPDKDYARIISLRIVQQRVDPATKAPITEVSASKDKDIVVDPKSNQIWVPTGATDPATKEQQYISSSVDPKTGYVITIYGYLDPKTNEIKKQTKLDPNTIKIEPTSGKIYTATGEVDQATGEPLYAATQVDPESGEVYTKLARVDPKTGKIVIVRILLISKTDERGRPEEIDPSTCEIDPVSGRVLKFFNKTVYVYNMIDPVTGEIVQVDPNDPRFAGARTTVTHTMTLTGEIDPVTGRIKSEYGDIDPNTGDIDPATAVTDPVTGKLILNYAQIDPSHFGKQAQVQTTTETVPITRQQFFDGVKHISKGALRRDSEGSSDDDMTAQYGADQVNEILIGSPAGQAGGKLGKPVSTPTVVKTTTKQVLTKNIDGVTHNVEEEVRNLGTGEVTYSTQEHKADATPTDLSGAYVTATAVTTRTATTHEDLGKNAKTEQLEEKTVATTRTHDPNKQQQRVVTQEVKTTATVTSGDQYQRRDSVSSTSSGDSGTPIDGPYDGASVVRTDNQKSPLFTTSATTGPHVESTRVVLGEDTPGFSGHGEIISTQTVSSKTRTVETITYKTERDGIVETRVEQKITIQSDGDPIDHDKALAEAIQEATAMNPDMTVEKIEIQQQTQ,MAPPIT interaction score,[1],-0.379
cactin (protein) MPKEKSKHRHRSRSRERRDHRSPDPRSSRNRDRDREREREKDRDHRDHRDKERDQRREREKDKSRDKKREHKSRRRRSSSSSSSPSSSTSSSVPGAPRSPLVKSPMKLLQTLEARRLVEQKDRQRKKEELKAHETPEEKRARRLREKQAKEQRRRERMGWDNEYQTYSNEDNPFGDSNLTSTFHWGKKLEVEGLSNLSTKTVEVLSLQKQLENRRELEKVKKRRQERELERQVREDDLMMQQRAKEAVQFREWQRQEDQFHLEQARLRSEIRIRDGRAKPIDLLAQYVAAGNEPLEECLEMQMHEPYVLLNGLPVEELEDLLVDIKVYEELEQGKHIDFWNDMITIVQDELQRQQKLEAENSSLNQRRDGIHQAVVKDVADIFRGKNAQQLEEMRHRIEAKISGRADGVDISYWESLLSQLKAHMARARLRDRHQALLREKLSLLKRENDNETLQEKVAPQVKEEEMETQDAEDPEVEEGSPEDEEDPLNELRKTVRLYQAGNYSPRYIREEDFTGRRAQNEDVDEPEAEGLLYEEEDDERRTQRQRLLILHPERVDNNQLTPQELRMRNEAKQGMQGDEAEFSVETTLDAVPQLATDKYRPRKPRYFNRVHTGFEWNKYNQTHYDMDNPPPKIVQGYKFNIFYPDLMDKSQTPQYFLTPCADNGDFAVLRFHTGPPYEDIAFKIVNREWEFSYKRGFRCQFHNNIFQLWFHFKRYRYRR,MAPPIT interaction score,[2]; MAPPIT configuration: N-C,0.448
same,MAPPIT interaction score,[2]; MAPPIT configuration: N-N,0.325
GstD1 (protein) MVDFYYLPGSSPCRSVIMTAKAVGVELNKKLLNLQAGEHLKPEFLKINPQHTIPTLVDNGFALWESRAIQVYLVEKYGKTDSLYPKCPKKRAVINQRLYFDMGTLYQSFANYYYPQVFAKAPADPEAFKKIEAAFEFLNTFLEGQDYAAGDSLTVADIALVATVSTFEVAKFEISKYANVNRWYENAKKVTPGWEENWAGCLEFKKYFE,MAPPIT interaction score,[3],5.85 (active)
Gnpnat (protein) MVQLTEETYLYDPNLLLKLDFHRSPANFKPFISAANPGEPWMKVRPLKDTDYDRGFLQLLSQLTHVGNVNRTQFLTRFSQMKASGDYFVTVIEDTRKNEIIGAASLVIERKFIHNCAVRGRLEDVVVNDTYRGKQLGKLIVVTVSLLAEELGCYKMSLDCKDKLIKFYESLGYVAIPGNSNSMTIRYDEGPTLKRNATSAGSSGTVGDSCQTVSLDFAS,MAPPIT interaction score,[4],5.14 (active)
same,MAPPIT interaction score,[5]; MAPPIT configuration: N-C,-0.259
same,MAPPIT interaction score,[5]; MAPPIT configuration: N-N,0.242
